About 1,300 (0.68%) of roughly 190,000 compounds were called active. The sample holds actives, similar compounds and a random draw of the others, so the mix is not that of the screen. Rule as the data show it: active = inhibition above about 50%; inactive = the rest.

In general, inhibition refers to the drop in the measured response relative to a control, in per cent.

Chain of Mannose-6-phosphate isomerase (Homo sapiens) (P34949 whole entry, looked up): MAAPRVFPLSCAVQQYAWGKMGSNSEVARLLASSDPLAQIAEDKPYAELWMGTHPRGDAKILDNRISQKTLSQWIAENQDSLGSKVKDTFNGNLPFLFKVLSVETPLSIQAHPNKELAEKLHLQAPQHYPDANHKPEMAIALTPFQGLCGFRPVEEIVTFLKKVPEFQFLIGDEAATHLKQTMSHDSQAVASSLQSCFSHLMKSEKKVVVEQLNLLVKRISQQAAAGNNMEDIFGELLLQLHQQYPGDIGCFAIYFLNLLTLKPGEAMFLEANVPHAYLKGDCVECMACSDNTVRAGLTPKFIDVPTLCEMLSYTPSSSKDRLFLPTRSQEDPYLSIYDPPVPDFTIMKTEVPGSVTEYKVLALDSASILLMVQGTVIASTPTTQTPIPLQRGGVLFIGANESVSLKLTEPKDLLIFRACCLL

The assay has as its target Mannose-6-phosphate isomerase (Homo sapiens) (UniProt P34949). Description: human PMI inhibitors, high substrate, primary screen, biochemical, fluorescence intensity, high mannose 6-phosphate (AID 1220). Conditions: recombinant PMI enzyme, coupled fluorescence intensity; at 20 µM; active compounds read high.
`COc1ccc(S(=O)(=O)CCC(=O)N2CCN(c3ccc(F)cc3)CC2)cc1`: the inhibition is -1.5% (inactive).
As for `c1ccc(CCn2nnnc2C(c2cccnc2)N2CCN(c3nc4ccccc4s3)CC2)cc1` (stereo not given), the figure is 15.2% (inactive); as for `Cc1ccc(C2NC(=O)NC3=C2CCc2ccccc23)cc1` (stereo not given), 40.5% (inactive).
As for `CC(C)C(O)(C#CCN1CCCCC1)C(C)C`, the figure is 2.1% (inactive); as for `CCNc1nc2[nH]c(=O)c3c(c2s1)OC(N)=C(C#N)C3c1ccc(C)cc1` (stereo not given), 62.6% (active).
As for `CCSc1nc(C(F)(F)F)cc(=O)n1-c1ccccc1`, the figure is -9.6% (inactive); as for `O=C(CNCc1ccccn1)Nc1cc(S(=O)(=O)N2CCCCC2)ccc1Cl`, 55.4% (active).
With `Cc1ccc2[nH]c(=O)c(C(c3nnnn3C3CCCC3)N3CCCc4ccccc43)cc2c1` (stereo not given), the inhibition was 61.4% (active).
In the case of `COCc1cc(C)[nH]c(=O)c1C#N` it was -5.6% (inactive); in that of `CN(Cc1cccnc1)C(=O)CC1C(=O)NCCN1Cc1ccc(-c2ccccc2)cc1` (stereo not given), 8.9% (inactive).
In the case of `CCc1cc(C(=O)Cc2cnn(-c3ccccc3)c2)c(O)cc1O` it was 15.5% (inactive); in that of `CC(C)(C)NC(=O)Nc1ccc2nccnc2c1`, 35.1% (inactive).
In the case of `CCC(/C=C1\Sc2ccc(OC)cc2N1CCO)=C\c1sc2ccc(OC)cc2[n+]1CCO` it was 13% (inactive).
Turning to `CCc1cc[n+](-c2nc3ccccc3nc2C(=C=[N-])C#N)cc1`, the inhibition is 14.8% (inactive).
Turning to `O=C(Nc1cccc(S(=O)(=O)N2CCCCC2)c1)c1ccc(OCC2CCCO2)cc1` (stereo not given), the inhibition is 2.6% (inactive).
As for `CCCn1c(O)c(CN2CCCC(C)C2)c(C)c(C#N)c1=O` (stereo not given), the figure is 39.4% (inactive).
In the case of `CC1CC2(CCCCC2)Nc2c1ccc1ccccc21` (stereo not given) it was -36.7% (inactive); in that of `Cc1ccc(CN(CC(=O)N/N=C/c2ccco2)S(=O)(=O)c2ccc(C)cc2)cc1`, 4.9% (inactive); in that of `S=C(NCCc1ccncc1)Nc1cccc2ccccc12`, 18.9% (inactive).
As for `COC(=O)c1sc2ccccc2c1-n1cccc1C(=O)C(=O)Nc1ccc(C)cc1`, the figure is 4.8% (inactive); as for `CC(C)C(=O)NC(=S)Nc1ccc(S(=O)(=O)NC(C)(C)C)cc1`, -1.7% (inactive); as for `CC(C(=O)Nc1ccncc1)(c1ccccc1)c1ccccc1`, 10.8% (inactive).
Regarding `CCCCCCCCCCCCCCCC[n+]1cccc2ccccc21`, the inhibition was -9.4% (inactive).
As for `Oc1ccc(CNc2ccccc2F)c2cccnc12`, the figure is 73.8% (active).
In the case of `CCOC(=O)C(Cc1ccccc1)c1ccnc2nc(N)nn12` (stereo not given), the inhibition was -9.3% (inactive).
In the case of `CC1(C)CC(=O)C2=C(C1)N(c1cccnc1)C(N)=C(C#N)C2c1cccs1` (stereo not given) it was 53.9% (active).
In the case of `CC(C)c1ccc(C2CC(=O)N3CN(C)CSC3=C2C#N)cc1` (stereo not given) it was 28.9% (inactive); in that of `O=[N+]([O-])c1ccc(N2CCCCC2)cc1N1CCOCC1`, 4.6% (inactive); in that of `CCOC(=O)/C(=C/c1ccc(OC(=O)c2ccccc2)cc1)C(C)=O`, 4.7% (inactive).
As for `CCOC(=O)C1=C(c2ccccc2)OC(N)=C(C#N)C1c1cccnc1` (stereo not given), the figure is 11.6% (inactive); as for `CCOC(=O)N1CCC2(CC1)C(C#N)=C(N)Oc1c2c(C)nn1-c1cccc(Cl)c1`, -99.5% (inactive); as for `Cc1ccc(CN2CCN(Cc3cnc(C)[nH]3)CC2CCO)cc1` (stereo not given), 2% (inactive).
On to `CCOC(=O)c1nn(-c2ccccc2)c(=O)c2c(N)scc12`, for which the inhibition was 63.3% (active).
In the case of `CCN(Cc1ccncc1)S(=O)(=O)c1ccc(C(C)=O)cc1` it was -13.6% (inactive).
Take `Nn1c(SCC(=O)NCc2ccccc2)nncc1=O`: the inhibition was 11.9% (inactive).
In the case of `CCc1cccc(C)c1NC(=O)CO/N=C(\C)c1cc2ccccc2o1` it was 60.5% (active); in that of `Cc1ccc(/C=C2\C(=O)Nc3ccccc32)o1`, 6.8% (inactive); in that of `Cc1cc(C)n2c(SC/C(O)=C(\C#N)c3nc4ccccc4[nH]3)nnc2n1`, 53.4% (active).
In the case of `COc1ccc(-n2nc3c(N)n[nH]c3cc2=O)cc1` it was -97.5% (inactive); in that of `O=C(Cc1c(O)c2ccccc2[nH]c1=O)NC1CCCCCC1`, 5.7% (inactive); in that of `CN(CCO)c1nc(N)c2c(N)nc3c(c2c1C#N)CC(=O)N3Cc1cccs1`, 33.7% (inactive).
Regarding `CCn1c(SCC(=O)c2ccc(C)cc2)nnc1-c1ccoc1C`, the inhibition was -13.6% (inactive).
In the case of `Cn1c2c(c(=O)n(C)c1=O)[C@@H]1c3c(ccc4ccccc34)OC[C@@H]1CO2` it was -2.5% (inactive).
Turning to `Oc1ccc(CN2CCC(Cc3ccccc3)CC2)c2cccnc12`, the inhibition was 46.2% (inactive).
As for `CC(C)(C)NC(=O)COC(=O)Cc1ccc(Cl)cc1`, the figure is -0.9% (inactive); as for `O=c1c2cc(NC(=S)NCc3cccnc3)ccc2nc2n1CCCCC2`, 1.2% (inactive); as for `Cc1ccc(OS(=O)Nc2cccc3nccnc23)cc1` (stereo not given), 5.5% (inactive).
Turning to `CCOc1ncccc1C(=O)OCC(=O)c1cc(C)n(Cc2ccco2)c1C`, the inhibition is 12.1% (inactive).
As for `O=C(CSc1nnc(SCc2ccccc2)s1)N/N=C/C=C\c1ccco1`, the figure is -23% (inactive).
As for `COC(=O)C(CCSC)NC(=O)CNS(=O)(=O)c1ccc(Br)cc1` (stereo not given), the figure is -7.6% (inactive); as for `Cc1ccc(C(=O)NCC(=O)OC(C)C(=O)NCCC2=CCCCC2)cc1C` (stereo not given), 4.6% (inactive).
As for `Cc1cc(/C=C2\NC(=O)N(Cc3ccc(Cl)cc3)C2=O)c(C)n1C`, the figure is -58.7% (inactive); as for `COC(=O)c1c(-c2ccco2)csc1NC(=O)C1CC=CCC1C(=O)O` (stereo not given), 59% (active).
Consider `Oc1ccc2c(c1)C1CCCC1(N1CCOCC1)O2` (stereo not given), for which the inhibition is 24.6% (inactive).
For `CN(C)N1C(N)=C(C#N)C(c2ccsc2)C2=C1CC(C)(C)CC2=O` (stereo not given), the inhibition was 18.1% (inactive).
Take `Cc1oc(/N=C/c2ccccc2O)c(C#N)c1C`: the inhibition is -16.8% (inactive).
As for `S=C(Nc1ccc2nccnc2c1)N1CCOCC1`, the figure is 69.2% (active); as for `COc1cccc(CN2CCN(Cc3cc(OC)c(OC)cc3[N+](=O)[O-])CC2)c1`, 53.2% (active).
In the case of `COc1ccc(NC2CC(=O)N(C(C)C)C2=O)cc1` (stereo not given) it was 8.8% (inactive).
In the case of `Oc1ccc2ccccc2c1/C=N/c1nc2c(s1)CCCC2` it was 46.1% (inactive).
